# VP16 counter – VP16 counterscreen qHTS for inhibitors of ROR gamma transcriptional activity. AID 2546, 2010. 310,000 tested, 3.5% active. Potency, µM (titrated, usually from 53.6 µM), for the others: at the highest dose activity, negative = inhibition, actives largely listed as inhibitors. Drosophila S2 Gal4-VP16 UAS-luciferase, luminescence, 20 h;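 also: Gal4-VP16 expression switched on by copper sulfate through the metallothionein promoter; % is scaled to controls: 0 for no effect and ±100 for the full control effect; nearly all actives have a fitted effect of over 50% in size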
# SW480 rerep – A quantitative high throughput screen for small molecules that induce DNA re-replication in SW480 colon adenocarcinoma cells | SW480 DNA re-replication, Hoechst DNA content imaging, 48 h | Potency, µM (doses to about 46.1 µM), for inactives: at the top dose re-replication activation, usual class: activators | 340,000 tested, 1.8% active; also: % of control where 0% means no effect; nearly all actives have a fitted effect of over 55% in size
#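 Compounds, transferred as 23 nL by pin tool, were incubated with cells for 48 hr; DNA content per nucleus was then quantified by Hoechst staining and fluorescence plate imaging.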
# MCF10A rereplic – A quantitative high throughput screen for small molecules that induce DNA re-replication in MCF 10a normal breast cells; MCF 10A DNA re-replication, Hoechst nuclear intensity, 48 h; Potency, µM (titrated, usually from 46.1 µM), without a hit: at the top dose activity, positive = re-replication, actives largely listed as activators; 350,000 tested, 2.9% active; also: % of control where 0% means no effect; nearly all actives have a fitted effect of over 50% in size
# KB-V1 cytotox – qHTS assay for MDR1-selective chemotherapeutics: Primary screen using the drug-selected MDR subline cells KB-V1; KB-V1 MDR cells viability, CellTiter-Glo, 72 h; Potency, µM (series often up to 46.1 µM), actives largely listed as cytotoxic; 400,000 tested, 3.4% active; also: % is scaled to controls: 0 for no effect and ±100 for the full control effect; nearly all actives have a fitted effect of over 60% in size
#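 In this primary screen, KB-V1 cells overexpressing P-gp are incubated with library compounds (lowest to highest concentration) for 72 h at 37 degrees C before a luminescent ATP viability read.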
# RORg inh – qHTS for inhibitors of ROR gamma transcriptional activity; Nuclear receptor ROR-gamma (Mus musculus), P51450; Drosophila S2 Gal4-RORgamma UAS-luciferase reporter, 20 h; Potency, µM (titrated, usually from 53.6 µM), without a hit: top-dose activity change, negative = inhibition, usual class: inhibitors; 310,000 tested, 5.4% active; also: % is scaled to controls: 0 for no effect and ±100 for the full control effect; nearly all actives have a fitted effect of over 60% in size
# Target sequence (P51450 whole entry, looked up, the tested form may be a part): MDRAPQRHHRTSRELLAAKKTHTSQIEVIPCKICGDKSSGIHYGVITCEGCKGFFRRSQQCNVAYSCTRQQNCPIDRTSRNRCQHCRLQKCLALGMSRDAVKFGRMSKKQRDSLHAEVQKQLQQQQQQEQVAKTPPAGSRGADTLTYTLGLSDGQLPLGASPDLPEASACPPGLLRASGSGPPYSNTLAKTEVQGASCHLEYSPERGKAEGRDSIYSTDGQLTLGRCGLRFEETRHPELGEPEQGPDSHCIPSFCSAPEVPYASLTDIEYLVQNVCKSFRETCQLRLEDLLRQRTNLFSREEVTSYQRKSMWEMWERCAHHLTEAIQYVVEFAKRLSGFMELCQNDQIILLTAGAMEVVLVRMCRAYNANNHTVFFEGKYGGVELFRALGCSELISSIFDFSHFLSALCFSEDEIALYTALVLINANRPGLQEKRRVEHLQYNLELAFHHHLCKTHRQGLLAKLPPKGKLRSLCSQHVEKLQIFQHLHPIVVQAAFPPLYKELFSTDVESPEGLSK
#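 ROR gamma transcriptional activity was tracked as Gal4-UAS luciferase output in stably transfected Drosophila Schneider cells, with compound added 1 hr before 700 uM copper sulfate induction and a 20 hr ambient-temperature incubation.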
# KB-3-1 tox – qHTS assay for MDR1-selective chemotherapeutics: Primary screen using the parental adenocarcinoma cell KB-3-1; KB-3-1 viability, CellTiter-Glo ATP luminescence, 72 h; Potency, µM (doses to about 46.1 µM), usual class: cytotoxic; 400,000 tested, 1.4% active; AID 1347075, 2019; also: % is scaled to controls: 0 for no effect and ±100 for the full control effect; nearly all actives have a fitted effect of over 60% in size
#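 KB-3-1 parental drug-naive adenocarcinoma cells in DMEM/10% FBS, incubated 72 h at 37 C with pin-transferred compounds across a concentration series. Viability by CellTiter-Glo luminescence; concentration-response curves fitted after normalization.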
# Active calls of the source: *; i = inactive; ? = inconclusive; . = not tested or not shown; [ ] = dose if it differs, or a comment. This is a sample that favours compounds with a hit; in the whole collection about 10% have one here. Calls follow the shape of the dose curve; as a rule, active = well fitted curve in the direction sought with a large enough effect; inconclusive = small, poorly fitted or top-dose-only effect, or another doubt; inactive = no such curve, though single readings can be large; an effect the other way counts as inactive or inconclusive. Potency is read from the fitted curve at half-maximal effect.
SMILES,VP16 counter,SW480 rerep,MCF10A rereplic,KB-V1 cytotox,RORg inh,KB-3-1 tox
COc1cc2c(cc1OC)C(COc1ccc(F)cc1)N(C(=O)Cc1ccc(F)cc1)CC2 (configuration not stated),.,.,.,i,.,?
Cc1ccc(S(=O)(=O)NC(=O)NC2CCCCC2)cc1,-2%,-2%,0%,.,8%,.
COc1ccc(C(=O)Nc2ccccc2-c2ccccc2)cc1Cl,15%,-2%,15%,i,24%,i
CCOC(=O)C(CC)Sc1ncnc2c1c(-c1ccccc1)cn2-c1ccc(OC)cc1 (configuration not stated),.,.,.,i,.,i
COc1cccc(-c2nc(SCC(=O)NCC3CCCO3)c(-c3ccc(Cl)cc3)[nH]2)c1 (configuration not stated),.,.,.,?,.,i
COc1ccc(C2c3cc(OC)c(OC)cc3Cc3c4cc(OC)c(OC)cc4cc[n+]32)cc1OC (configuration not stated),0%,.,.,.,4%,.
CCN(CC)C1CC(=O)N(c2cccc(C)c2)C1=O (configuration not stated),7.1µM*,.,.,.,-142%,.
CCOc1ccc(NC(=S)NC(=O)/C=C/c2ccc(OC)c(OC)c2)c([N+](=O)[O-])c1,2.5µM*,-2%,16%,?,1.1µM*,i
CCOC(=O)CNC(c1ccccc1)c1cc(Br)ccc1NC(C)=O (configuration not stated),2%,2.9µM*,-6%,i,-21%,i
Cc1cnc(C(=O)Nc2nc(-c3ccccc3)cs2)cn1,4.5µM*,-12%,-4%,23µM*,4.5µM*,i
Cc1ccc(NC(=O)CSC2=NCCN2)cc1,-10%,15%,21µM*,i,-11%,i
FC(F)(F)c1cc(-c2ccccc2)nc(N2CCCCC2)n1,0%,-13%,?,i,11%,i
Cc1ccc(C)c(NC(=O)CN2C(=O)C3(SCC(=O)N3c3ccc(C)c(C)c3)c3ccccc32)c1 (configuration not stated),.,.,.,i,.,?
CC(CNC(=O)c1ccc2c(c1)nc1n2CCCCC1)c1ccccc1 (configuration not stated),.,.,.,i,.,i
Cc1ccc(-c2cc(C(=O)Nc3cc([N+](=O)[O-])ccc3C)no2)cc1F,.,.,.,i,.,i
Cc1ccc(-n2nc(C)c(C(=O)NCCCN3CCN(c4ccc(F)cc4)CC3)c2-n2cccc2)cc1,.,.,.,16µM*,.,15µM*
Cc1ccc(C)c(S(=O)(=O)N2CCCC2CNC(=O)C(=O)NCc2ccccc2)c1 (configuration not stated),.,3%,-5%,8.2µM*,.,i
CN(c1ccccc1)c1nc(N)c(C#N)c(CC#N)c1C#N,-20%,1%,10%,7.3µM*,?,15µM*
O=C(Cn1nnc(-c2ccccc2-n2cnnn2)n1)c1ccccc1,-11%,-20%,18µM*,i,29%,i
O=c1c(-c2cccs2)nc2cnc(N3CCNCC3)nc2n1Cc1cccs1,8.9µM*,.,.,.,18µM*,.
S=C1NCN(Cc2ccccc2)CN1C1CCCCC1,4µM*,3%,-7%,?,0.79µM*,i
OC[C@@H]1[C@@H](c2ccc(Cl)cc2)C(c2cccc(Cl)c2)=NN1c1ccccc1,?,2.3µM*,?,?,-5%,i
CSC(=CC(=O)c1ccccc1)SC,-16%,-2%,1%,?,29%,i
COc1ccc(NC(=O)CNS(=O)(=O)c2ccccc2)cc1Cl,-19%,?,8.2µM*,?,?,i
Cc1cccc(NC(=S)NCC23C=CC(O2)C2C(=O)N(c4ccc(Cl)cc4)C(=O)C23)c1 (configuration not stated),?,?,?,?,-13%[10 µM],i
SMILES,VP16 counter,SW480 rerep,MCF10A rereplic,KB-V1 cytotox,RORg inh,KB-3-1 tox
Cc1cc(C)c2ccccc2n1,.,.,.,i,.,i
COc1ccc2c(c1)NC(c1ccc(OCC(C)C)cc1)=NC(c1ccncc1)=N2,.,.,.,?,.,i
COCc1cc(CN2CCCC(C(=O)Nc3ccc(-c4ccco4)cc3)C2)ccc1OC (configuration not stated),5%,23µM*,2%,i,9%,?
Cc1cc2nn(-c3ccc(F)cc3)nc2cc1NC(=O)c1cccc2ccccc12,.,.,.,i,.,i
Cc1ccc2oc(-c3ccccc3)c(O)c(=O)c2c1,14µM*,.,.,.,6.3µM*,.
CC1(C)CC(=O)C2=C(C1)NC(Nc1nc3ccccc3o1)=NC2c1cccnc1 (configuration not stated),.,.,.,i,.,i
COc1cccc(NC(=O)CSc2nnc(-c3ccc(C)cc3)o2)c1,13µM*,2%,0%,i,?,i
COc1ccc(-n2c(=S)[nH]c3c(oc4ccccc43)c2=O)cc1,4.5µM*,0%,?,?,2.8µM*,i
CC(=O)c1cccc(NC(=O)c2ccc3c(=O)n4c(nc3c2)CCCCC4)c1,5µM*,-1%,10%,?,2.5µM*,i
O=[N+]([O-])c1ccc(CN2CCCCCC2)s1,-11%,?,13%,?,-12%,23µM*
CCOC(=O)c1nnn(C(CC)C(=O)Nc2ccc(F)cc2)c1C(=O)OCC (configuration not stated),.,.,.,?,.,i
Cc1cc(C)c2oc(-c3cccc(NC(=O)c4ccc(-c5cccc([N+](=O)[O-])c5)o4)c3)nc2c1,.,.,.,i,.,i
Fc1ccc(CNC(=S)Nc2ccccc2Cl)cc1,?,-2%,-1%,i,11µM*,i
Cc1nn(-c2ccccc2)c(C)c1-c1nnc(-c2c(C)nn(-c3ccccc3)c2C)o1,-7%,-13%,0%,9.2µM*,41%,i

# Bioassay records: PubChem BioAssay, National Center for Advancing Translational Sciences (NCATS)
